Holding throughout (assay): NCI-60 one-dose screen, 48 h (100 = growth as untreated, 0 = no growth, -100 = all killed)
Settings in all cases: 10 µM unless noted

Assay [1] deals with T-47D breast.
For assay [2], the system named is BT-549 breast.
Assay [3] concerns MDA-MB-435 melanoma.
Assay [4] deals with SW-620 colon.
Assay [5] relates to MCF7 breast.
Assay [6] deals with HCT-116 colon.
Assay [7] deals with HCC-2998 colon.
Assay [8] deals with KM12 colon.

Compounds without any hit were thinned out: in the full panel of roughly 83,000, 20% have a hit.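 The endpoint reported here, percent growth, reads 100 for growth as untreated, 0 for no net growth and -100 for all cells dead.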 A number with no mark means an inactive call. Active and inactive are the calls of the source. How the source made its calls: active means growth percent below 10; inactive means the rest.

On to `COC(=O)[C@@]12CC=C(C)[C@]3(C[C@H](c4ccoc4)OC3=O)[C@H]1C=C[C@@H](O)[C@@]2(O)C(=O)OC`, for which the growth was 110% in assay [1]; 110% in assay [2]; 102% in assay [3]; 113% in assay [4]; 101% in assay [5]; 97.7% in assay [6]. The figures for the growth in assay [7] and in assay [8] were 101% and 103%, respectively.

As for `CCCN(CCSSCCNc1nc(N(C)O)nc(N(C)O)n1)c1nc(N(C)O)nc(N(C)O)n1`, the growth in assay [1] was 61.9%; in assay [2] it was 7.99% (active); in assay [3] it was 95.1%; in assay [4] it was 75.1%; in assay [5], 83.2%; in assay [6], 41%. The values for the growth in assay [7] and in assay [8] were 59.8% and 48.2%, respectively.

On to `CNC(=O)NCC1OC(n2cnc3c(NC(=O)Nc4ccccc4)ncnc32)C2OC(=O)CC12` (configuration not stated), for which the growth in assay [1] was 91.6%; in assay [2], 100%; in assay [3], 101%; in assay [4], 106%; in assay [5] it was 97.9%; in assay [6], 98.7%. Further, the growth in assay [7] is 93.1%; in assay [8] it was 106%.

In the case of `COc1ccc(CNc2ccc3nc(NC(=O)CN4CCCCCC4)sc3c2)cc1`, the growth in assay [1] was 42.8%; in assay [2] it was 86.1%; in assay [3], 94.1%; in assay [4], 86.7%; in assay [5], 69.1%; in assay [6], 68.6%. Besides, the growth in assay [7] is 109%; in assay [8], 89.2%.

Consider `O=C(NC1CCC(Br)CC1)C1CCCC(S(=O)(=O)NC2CCCCC2)C1` (configuration not stated), for which the growth in assay [1] was -9.71% [25 µM] (active); in assay [2] it was 21.6% [25 µM]; in assay [3] it was 14.4% [25 µM]; in assay [4], 31.2% [25 µM]; in assay [5], 6.38% [25 µM] (active); in assay [6], 17% [25 µM]. The growth in assay [7] is 24.6% [25 µM]; in assay [8], 16.9% [25 µM].

In the case of `CCOC(=O)c1cnn(CC(C)O)c1NC(=O)NCc1cccc(F)c1` (configuration not stated), the growth was 100% in assay [1]; 101% in assay [2]; 107% in assay [3]; 102% in assay [4]; 104% in assay [5]; 84% in assay [6]. For the same molecule, the growth is 94.9% in assay [7] and 106% in assay [8].

On to `O=C1C=CC2(O)OC/C(=C\c3ccccc3)C(O)=C2C1=O` (configuration not stated), for which the growth in assay [1] was -19.8% (active); in assay [2] it was -1.66% (active); in assay [3], 15.8%; in assay [4], 5.52% (active); in assay [5], 23.4%; in assay [6], -9.7% (active). Further, the growth in assay [7] was 80.6%; in assay [8], -16.9% (active).

`Cc1cccc(NC(=O)N/C(N)=N/c2nc3ccccc3s2)c1`: the growth in assay [1] is 35.5%; in assay [2], 57.2%; in assay [3], 2.83% (active); in assay [4] it was 34.3%; in assay [5] it was 21.9%; in assay [6] it was 23.8%. Besides, the growth is 56.4% in assay [7] and 25.1% in assay [8].

As to `CC/C(=C(\c1ccc(Cl)cc1)c1ccc(OCCN2CCCCC2)cc1)c1ccc(O)cc1`, the growth was 4.66% (active) in assay [1]; 58.3% in assay [2]; 2.07% (active) in assay [3]; -35.7% (active) in assay [4]; 3.41% (active) in assay [5]; -56.5% (active) in assay [6]. Besides, the growth in assay [7] was 37.5%; in assay [8] it was 17.5%.

In the case of `C=CN(C(=O)N1CCN(c2cc3c(cc2F)c(=O)c(C(=O)O)cn3C2CC2)CC1)c1nc(-c2ccc(Cl)cc2)cs1`, the growth in assay [1] was 76.2%; in assay [2] it was 63.1%; in assay [3] it was 74.8%; in assay [4], 93.9%; in assay [5], 51.3%; in assay [6], 24.1%. Further, the results for the growth in assay [7] and in assay [8] were 95.9% and 61.8%, respectively.

For `CCOC(=O)c1[nH]cc2c1CCc1sc(Nc3ccccn3)nc1-2`, the growth in assay [1] is 55.4%; in assay [2] it was 79.4%; in assay [3], 86.2%; in assay [4], 103%; in assay [5], 57.1%; in assay [6] it was 75.7%. For the same molecule, the growth in assay [7] is 94.6%; in assay [8], 64.3%.

Consider `Cc1ccc(O)c(NC(=O)c2cccc(Nc3ccnc(C(F)(F)F)c3)c2)c1`, for which the growth in assay [1] was 21%; in assay [2], 57.9%; in assay [3] it was 60.2%; in assay [4] it was 90.8%; in assay [5] it was 40.7%; in assay [6], 34.9%. Moreover, the values for the growth in assay [7] and in assay [8] were 74.3% and 75.9%, respectively.

Turning to `O=C(/C=C/C12c3ccccc3C(c3ccccc31)C1C(=O)NC(=O)C12)c1ccc(I)cc1` (configuration not stated), the growth in assay [1] is 38.9%; in assay [2], 46.1%; in assay [3], 31.2%; in assay [4], 25%; in assay [5], 16.5%; in assay [6], 35.8%. In addition, the results for the growth in assay [7] and in assay [8] were 100% and 57.8%, respectively.

For `COc1cc(/C=C/c2cc(/C=C/c3ccc(O)c(OC)c3)n(C(=O)Nc3ccc(Cl)cc3)n2)ccc1O`, the growth in assay [1] was 18.5%; in assay [2] it was -14.4% (active); in assay [3], 2.46% (active); in assay [4], 9.56% (active); in assay [5] it was 5.36% (active); in assay [6], 4.61% (active). Moreover, the growth is 4.55% (active) in assay [7] and 3.53% (active) in assay [8].

The record behind these values is PubChem BioAssay (NCI).
